From PubChem BioAssay (EPA / NIEHS)
Inconclusive results are not listed. Activity calls are given as the source filed them. The calls were made as follows: active = hit-call score of the fitted dose curve at least 0.9, where 1 is the maximum; inconclusive = response in the unintended direction; inactive = score below 0.9.

What was measured:
[1] = NVS_GPCR_bNPY_NonSelective: NovaScreen (NVS) G Protein-Coupled Receptor Assay for bovine Neuropeptide Y (NPY) Receptor, Non-selective Binding (AID 2283245)
How it was run: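 Bovine hippocampal membranes incubated 1 hour with radioligand and test chemical. Bound ligand measured by filter-based scintillation counting. Single-concentration screen at 25 uM in duplicate, then concentration-response up to 50 uM.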

[2] = target: human Serotonin, 5-Hydroxytryptamine Receptor 2A (5HT2A), HTR2A (gene 3356) (UniProt P28223); assay: NVS_GPCR_h5HT2A: NovaScreen (NVS) G Protein-Coupled Receptor Assay for human Serotonin, 5-Hydroxytryptamine Receptor 2A (5HT2A) (AID 2283249)
Chain of human Serotonin, 5-Hydroxytryptamine Receptor 2A (5HT2A), HTR2A (gene 3356) (P28223 whole entry, looked up): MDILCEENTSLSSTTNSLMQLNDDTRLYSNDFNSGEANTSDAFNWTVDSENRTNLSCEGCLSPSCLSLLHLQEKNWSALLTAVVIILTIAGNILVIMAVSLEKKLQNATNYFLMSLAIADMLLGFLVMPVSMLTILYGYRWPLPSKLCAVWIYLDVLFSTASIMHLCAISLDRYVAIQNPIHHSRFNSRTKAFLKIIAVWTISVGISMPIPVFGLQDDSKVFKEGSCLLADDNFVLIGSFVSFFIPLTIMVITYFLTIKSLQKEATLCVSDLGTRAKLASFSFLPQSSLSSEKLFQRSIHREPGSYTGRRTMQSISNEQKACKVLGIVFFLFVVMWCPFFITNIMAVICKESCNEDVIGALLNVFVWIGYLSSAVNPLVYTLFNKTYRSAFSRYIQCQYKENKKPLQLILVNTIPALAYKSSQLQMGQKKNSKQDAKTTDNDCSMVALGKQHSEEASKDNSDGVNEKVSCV
How it was run: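 Human cortex membranes, cell-free radioligand binding; filter-based scintillation read 1.5 h after dosing. Duplicate screen at 25 uM first; displacement of specific binding (loss of signal) versus DMSO.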

[3] = system: guinea pig Muscarinic, Peripheral (Mperiperal) Receptor, Non-selective Binding, gene 100379235; assay: NVS_GPCR_gMPeripheral_NonSelective: NovaScreen (NVS) G Protein-Coupled Receptor Assay for guinea pig Muscarinic, Peripheral (Mperiperal) Receptor, Non-selective Binding (AID 2283250)
How it was run: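 Guinea pig bladder membranes, radioligand binding read 1 h after dosing by filter scintillation counting; loss of signal vs DMSO. Primary duplicate screen at 25 uM, then concentration-response up to 50 uM.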

[4] = target: human Serotonin, 5-Hydroxytryptamine Receptor 7 (5HT7), HTR7 (gene 3363) (UniProt P34969); assay: NVS_GPCR_h5HT7: NovaScreen (NVS) G Protein-Coupled Receptor Assay for human Serotonin, 5-Hydroxytryptamine Receptor 7 (5HT7) (AID 2283255);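 also: hits reduce specific radioligand binding relative to DMSO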
Chain of human Serotonin, 5-Hydroxytryptamine Receptor 7 (5HT7), HTR7 (gene 3363) (P34969 whole entry, looked up): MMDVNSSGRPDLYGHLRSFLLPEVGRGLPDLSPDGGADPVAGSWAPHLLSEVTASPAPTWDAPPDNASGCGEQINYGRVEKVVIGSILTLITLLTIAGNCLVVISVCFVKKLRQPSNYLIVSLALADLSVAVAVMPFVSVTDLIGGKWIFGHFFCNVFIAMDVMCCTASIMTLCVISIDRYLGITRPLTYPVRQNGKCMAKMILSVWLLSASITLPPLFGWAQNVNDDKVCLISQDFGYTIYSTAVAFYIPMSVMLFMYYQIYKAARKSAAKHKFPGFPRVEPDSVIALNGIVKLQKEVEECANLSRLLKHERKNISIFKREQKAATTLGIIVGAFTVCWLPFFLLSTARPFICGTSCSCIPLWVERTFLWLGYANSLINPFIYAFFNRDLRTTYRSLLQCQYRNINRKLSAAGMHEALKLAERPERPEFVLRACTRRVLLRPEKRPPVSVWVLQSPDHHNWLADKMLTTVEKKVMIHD
How it was run: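 Radioligand displacement on membranes from CHO cells expressing human 5HT7, 1 h incubation, filter-based scintillation counting. Primary screen used a single 25 uM concentration in duplicate; actives were followed up in concentration series.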

[5] = target: human Adrenergic, Beta 3 Receptor (Adrb3), ADRB3 (gene 155) (UniProt P13945); assay: NVS_GPCR_hAdrb3: NovaScreen (NVS) G Protein-Coupled Receptor Assay for human Adrenergic, Beta 3 Receptor (Adrb3) (AID 2283262)
Chain of human Adrenergic, Beta 3 Receptor (Adrb3), ADRB3 (gene 155) (P13945 whole entry, looked up): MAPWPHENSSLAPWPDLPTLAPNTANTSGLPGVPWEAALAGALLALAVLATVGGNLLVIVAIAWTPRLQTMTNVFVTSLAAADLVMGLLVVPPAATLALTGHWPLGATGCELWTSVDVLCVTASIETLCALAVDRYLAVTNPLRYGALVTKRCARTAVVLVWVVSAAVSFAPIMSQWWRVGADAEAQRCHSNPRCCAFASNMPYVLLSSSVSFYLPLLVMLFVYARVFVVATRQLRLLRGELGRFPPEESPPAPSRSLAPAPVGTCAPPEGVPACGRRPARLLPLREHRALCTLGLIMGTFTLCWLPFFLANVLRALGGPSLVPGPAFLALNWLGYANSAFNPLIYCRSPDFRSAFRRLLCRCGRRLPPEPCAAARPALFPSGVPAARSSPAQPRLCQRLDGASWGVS
How it was run: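 Membranes from SK-N-MC cells pretreated with isoproterenol and 8-bromo-cAMP were used in a radioligand competitive displacement binding assay. Binding was read by filter-based scintillation counting 1 hour after dosing. Primary screening was in duplicate at 25 uM, with concentration series in follow-up.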

[6] = target: human Histamine 1 Receptor (H1), HRH1 (gene 3269) (UniProt P35367); assay: NVS_GPCR_hH1: NovaScreen (NVS) G Protein-Coupled Receptor Assay for human Histamine 1 Receptor (H1) (AID 2283268)
Chain of human Histamine 1 Receptor (H1), HRH1 (gene 3269) (P35367 whole entry, looked up): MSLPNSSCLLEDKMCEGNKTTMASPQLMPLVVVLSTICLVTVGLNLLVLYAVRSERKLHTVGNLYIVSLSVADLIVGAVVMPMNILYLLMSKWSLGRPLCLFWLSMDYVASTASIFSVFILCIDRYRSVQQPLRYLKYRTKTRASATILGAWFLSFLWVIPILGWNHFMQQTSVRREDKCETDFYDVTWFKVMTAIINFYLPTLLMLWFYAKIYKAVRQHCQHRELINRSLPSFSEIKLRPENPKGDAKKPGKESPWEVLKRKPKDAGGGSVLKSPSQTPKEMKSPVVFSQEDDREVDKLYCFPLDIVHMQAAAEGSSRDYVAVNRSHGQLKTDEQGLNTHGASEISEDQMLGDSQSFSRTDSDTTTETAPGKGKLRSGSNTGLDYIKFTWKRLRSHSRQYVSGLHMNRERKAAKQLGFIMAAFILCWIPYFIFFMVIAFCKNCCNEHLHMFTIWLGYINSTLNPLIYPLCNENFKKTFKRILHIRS
How it was run: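 Cell-free radioligand displacement at human H1 receptor, 1 h, filter scintillation counting; primary screen 25 uM in duplicate, hits in concentration series; loss of binding fitted vs DMSO.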

[7] = target: guinea pig Opioid, Kappa 1 Receptor (OpiateK), OPRK1 (gene 100135587) (UniProt P41144); assay: NVS_GPCR_gOpiateK: NovaScreen (NVS) G Protein-Coupled Receptor Assay for guinea pig Opioid, Kappa 1 Receptor (OpiateK) (AID 2283252);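 also: radioligand displacement from kappa opioid receptor in guinea pig cerebellar membranes; active means reduced radioligand binding relative to DMSO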
Chain of guinea pig Opioid, Kappa 1 Receptor (OpiateK), OPRK1 (gene 100135587) (P41144 whole entry, looked up): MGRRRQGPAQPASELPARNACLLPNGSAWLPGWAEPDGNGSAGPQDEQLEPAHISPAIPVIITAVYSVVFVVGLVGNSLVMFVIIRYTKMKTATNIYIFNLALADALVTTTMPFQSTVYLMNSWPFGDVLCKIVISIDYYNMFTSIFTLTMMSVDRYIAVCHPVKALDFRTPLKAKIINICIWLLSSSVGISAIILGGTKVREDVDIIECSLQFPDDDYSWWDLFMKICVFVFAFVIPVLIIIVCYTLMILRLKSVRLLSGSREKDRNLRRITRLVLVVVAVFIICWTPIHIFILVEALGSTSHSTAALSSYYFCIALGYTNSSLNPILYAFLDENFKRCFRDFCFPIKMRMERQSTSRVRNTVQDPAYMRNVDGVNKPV
How it was run: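 Guinea pig cerebellar membranes, radioligand displacement with filter-based scintillation counting, 2 h after dosing. Primary screen single concentration 25 uM in duplicate; actives retested in concentration series; loss of binding fitted versus DMSO.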

[8] = target: human Adrenergic, Alpha 2A Receptor (Adra2A), ADRA2A (gene 150) (UniProt P08913); assay: NVS_GPCR_hAdra2A: NovaScreen (NVS) G Protein-Coupled Receptor Assay for human Adrenergic, Alpha 2A Receptor (Adra2A) (AID 2283257)
Chain of human Adrenergic, Alpha 2A Receptor (Adra2A), ADRA2A (gene 150) (P08913 whole entry, looked up): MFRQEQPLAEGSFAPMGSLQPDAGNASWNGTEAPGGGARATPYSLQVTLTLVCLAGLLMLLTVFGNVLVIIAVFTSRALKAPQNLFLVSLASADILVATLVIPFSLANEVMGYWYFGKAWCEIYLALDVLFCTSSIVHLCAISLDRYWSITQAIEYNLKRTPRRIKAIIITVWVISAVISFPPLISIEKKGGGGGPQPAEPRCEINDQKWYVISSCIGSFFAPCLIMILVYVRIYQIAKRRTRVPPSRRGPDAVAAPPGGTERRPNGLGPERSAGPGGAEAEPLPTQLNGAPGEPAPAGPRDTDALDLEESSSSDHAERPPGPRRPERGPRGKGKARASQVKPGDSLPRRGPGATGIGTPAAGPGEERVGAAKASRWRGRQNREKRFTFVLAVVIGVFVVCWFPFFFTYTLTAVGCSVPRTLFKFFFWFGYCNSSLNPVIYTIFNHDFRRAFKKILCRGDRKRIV
How it was run: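 Radioligand filter-binding was run on HT29-derived membranes, cell-free, read by scintillation counting 1 h after dosing. Primary screening was in duplicate at 25 uM, with concentration series in follow-up. Loss of signal versus DMSO indicates displacement.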

[9] = target: human Adrenergic, Alpha 2c Receptor (Adra2C), ADRA2C (gene 152) (UniProt P18825); assay: NVS_GPCR_hAdra2C: NovaScreen (NVS) G Protein-Coupled Receptor Assay for human Adrenergic, Alpha 2c Receptor (Adra2C) (AID 2283259)
Chain of human Adrenergic, Alpha 2c Receptor (Adra2C), ADRA2C (gene 152) (P18825 whole entry, looked up): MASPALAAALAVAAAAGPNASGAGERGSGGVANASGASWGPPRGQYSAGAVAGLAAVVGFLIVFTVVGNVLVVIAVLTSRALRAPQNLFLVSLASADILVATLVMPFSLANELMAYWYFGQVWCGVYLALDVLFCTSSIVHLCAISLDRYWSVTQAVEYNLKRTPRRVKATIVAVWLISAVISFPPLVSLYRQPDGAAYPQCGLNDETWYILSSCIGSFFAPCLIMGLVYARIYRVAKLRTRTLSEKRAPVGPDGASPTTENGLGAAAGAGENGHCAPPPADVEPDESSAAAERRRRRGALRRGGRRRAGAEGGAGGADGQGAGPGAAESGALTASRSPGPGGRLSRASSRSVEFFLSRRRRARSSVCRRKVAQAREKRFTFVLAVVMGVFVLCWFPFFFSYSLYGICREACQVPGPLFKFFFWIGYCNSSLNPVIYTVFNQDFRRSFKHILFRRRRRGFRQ
How it was run: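 Radioligand binding on Sf9-expressed receptor membranes, 1 h after chemical dosing, filter-based scintillation read-out. Loss of binding fitted positively versus DMSO; primary duplicate screen at 25 uM, actives retested in concentration series.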

[10] = target: human Serotonin, 5-Hydroxytryptamine Receptor 6 (5HT6), HTR6 (gene 3362) (UniProt P50406); assay: NVS_GPCR_h5HT6: NovaScreen (NVS) G Protein-Coupled Receptor Assay for human Serotonin, 5-Hydroxytryptamine Receptor 6 (5HT6) (AID 2283253)
Chain of human Serotonin, 5-Hydroxytryptamine Receptor 6 (5HT6), HTR6 (gene 3362) (P50406 whole entry, looked up): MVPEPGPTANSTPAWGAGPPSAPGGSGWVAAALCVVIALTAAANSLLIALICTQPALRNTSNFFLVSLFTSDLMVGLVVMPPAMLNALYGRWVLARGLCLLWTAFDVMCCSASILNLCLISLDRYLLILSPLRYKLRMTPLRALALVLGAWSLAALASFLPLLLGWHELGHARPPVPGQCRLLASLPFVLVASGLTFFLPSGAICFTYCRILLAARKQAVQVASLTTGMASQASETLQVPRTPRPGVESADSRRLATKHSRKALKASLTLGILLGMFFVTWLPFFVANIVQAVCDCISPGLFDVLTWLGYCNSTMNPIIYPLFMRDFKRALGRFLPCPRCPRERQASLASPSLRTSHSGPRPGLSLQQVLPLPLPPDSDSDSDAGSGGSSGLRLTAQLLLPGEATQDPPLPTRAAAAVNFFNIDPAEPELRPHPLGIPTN
How it was run: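 Radioligand binding to 5HT6 in HEK293-derived membranes, cell-free, 1 h after dosing; bound ligand measured by filter-based scintillation counting. Primary screen in duplicate at 25 uM; actives retested in concentration series.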

[11] = target: human Adrenergic, Beta 1 Receptor (Adrb1), ADRB1 (gene 153) (UniProt P08588); assay: NVS_GPCR_hAdrb1: NovaScreen (NVS) G Protein-Coupled Receptor Assay for human Adrenergic, Beta 1 Receptor (Adrb1) (AID 2283258)
Chain of human Adrenergic, Beta 1 Receptor (Adrb1), ADRB1 (gene 153) (P08588 whole entry, looked up): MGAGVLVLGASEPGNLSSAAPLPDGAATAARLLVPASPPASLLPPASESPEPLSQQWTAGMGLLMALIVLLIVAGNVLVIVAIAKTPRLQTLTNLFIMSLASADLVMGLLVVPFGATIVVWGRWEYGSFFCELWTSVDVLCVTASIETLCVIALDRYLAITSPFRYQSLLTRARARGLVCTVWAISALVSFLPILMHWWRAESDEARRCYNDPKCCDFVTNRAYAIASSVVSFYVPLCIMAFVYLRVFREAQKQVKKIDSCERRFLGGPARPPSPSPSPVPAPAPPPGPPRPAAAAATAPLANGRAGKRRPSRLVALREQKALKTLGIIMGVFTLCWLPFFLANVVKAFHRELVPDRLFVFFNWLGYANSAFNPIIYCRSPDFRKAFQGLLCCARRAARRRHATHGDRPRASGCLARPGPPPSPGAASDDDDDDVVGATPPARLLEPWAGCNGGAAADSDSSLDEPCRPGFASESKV
How it was run: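 Cell-free radioligand displacement on receptor from human neuroepithelioma cells; 2 h after dosing, filter-based scintillation counting. Primary screen in duplicate at 25 uM, actives retested in concentration series; loss of signal vs DMSO baseline.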

[12] = target: Beta-2 adrenergic receptor (Homo sapiens) (UniProt P07550); assay: NVS_GPCR_hAdrb2: NovaScreen (NVS) G Protein-Coupled Receptor Assay for human Adrenergic, Beta 2 Receptor (Adrb2) (AID 2283261)
Chain of Beta-2 adrenergic receptor (Homo sapiens) (P07550 whole entry, looked up): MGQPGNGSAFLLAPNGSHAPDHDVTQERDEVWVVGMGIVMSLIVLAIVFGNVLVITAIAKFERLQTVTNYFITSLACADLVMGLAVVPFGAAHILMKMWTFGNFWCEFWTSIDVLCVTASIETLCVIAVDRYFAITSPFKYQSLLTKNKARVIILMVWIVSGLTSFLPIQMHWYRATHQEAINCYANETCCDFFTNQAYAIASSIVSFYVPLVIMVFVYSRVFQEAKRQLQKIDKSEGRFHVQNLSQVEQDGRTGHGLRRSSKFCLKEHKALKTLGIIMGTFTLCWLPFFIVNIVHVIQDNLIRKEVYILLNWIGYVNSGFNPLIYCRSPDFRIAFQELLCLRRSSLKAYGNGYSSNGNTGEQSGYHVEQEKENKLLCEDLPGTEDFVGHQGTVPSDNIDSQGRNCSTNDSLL
How it was run: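 Filter-based radioligand binding using receptor prepared from CHO cells, 1 h incubation, scintillation counting. Primary screen in duplicate at 25 uM, actives retested in concentration series; loss of binding relative to DMSO.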

[13] = target: human Dopamine Receptor D4.4 (DRD4.4), DRD4 (gene 1815) (UniProt P21917); assay: NVS_GPCR_hDRD4.4: NovaScreen (NVS) G Protein-Coupled Receptor Assay for human Dopamine Receptor D4.4 (DRD4.4) (AID 2283264)
How it was run: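 Radioligand displacement on human DRD4.4 from CHO-derived membranes, 1 hour incubation, bound counts read by filtration and scintillation. Primary screen in duplicate at 25 uM; actives followed up in concentration series.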

[14] = system: bovine Histamine 1 Receptor (H1), gene 281231; assay: NVS_GPCR_bH1: NovaScreen (NVS) G Protein-Coupled Receptor Assay for bovine Histamine 1 Receptor (H1) (AID 2283246)
How it was run: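 Radioligand displacement on bovine cerebellar membranes, 1 h after dosing, filter-based scintillation read-out; loss of signal vs DMSO. Duplicate single-concentration screen at 25 uM, then concentration-response up to 50 uM for hits.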

[15] = target: Type-1 angiotensin II receptor (Homo sapiens) (UniProt P30556); assay: NVS_GPCR_hAT1: NovaScreen (NVS) G Protein-Coupled Receptor Assay for human Angiotensin II receptor type 1 (AT1) (AID 2283263)
Chain of Type-1 angiotensin II receptor (Homo sapiens) (P30556 whole entry, looked up): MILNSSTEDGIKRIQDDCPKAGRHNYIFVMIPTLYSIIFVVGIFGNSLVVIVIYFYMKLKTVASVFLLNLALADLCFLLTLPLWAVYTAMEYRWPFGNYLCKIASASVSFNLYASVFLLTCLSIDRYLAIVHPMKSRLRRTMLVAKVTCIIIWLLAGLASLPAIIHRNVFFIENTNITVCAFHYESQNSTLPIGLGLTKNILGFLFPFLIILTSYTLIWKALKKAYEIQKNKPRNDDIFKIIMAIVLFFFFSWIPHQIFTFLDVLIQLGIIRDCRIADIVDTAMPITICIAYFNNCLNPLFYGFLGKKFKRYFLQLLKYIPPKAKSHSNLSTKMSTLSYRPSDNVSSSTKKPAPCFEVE
How it was run: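 Membranes from KAN-TS cells; radioligand competitive displacement, 3 h, filtration and scintillation counting. Single-point duplicate screen at 25 uM, then concentration-response up to 50 uM for hits; loss of signal fitted versus DMSO.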

[16] = target: human Endothelin Receptor Type B (ETB), EDNRB (gene 1910) (UniProt P24530); assay: NVS_GPCR_hETB: NovaScreen (NVS) G Protein-Coupled Receptor Assay for human Endothelin Receptor Type B (ETB) (AID 2283267)
How it was run: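 Human astrocytoma cell membranes; radioligand competitive binding read by filter scintillation counting 4 hours after dosing. Single-concentration duplicate screen at 25 uM, then singleton concentration-response up to 50 uM; loss of signal versus DMSO.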

Measured: AC50

CCCCCCCCCCCC[N+](C)(C)C
active: [2] 4.04 µM | [3] 4.49 µM | [4] 17.3 µM | [5] 25 µM | [6] 15.7 µM
inactive: [1]

COc1ccc2cc(S(=O)(=O)N[C@H](CC(=O)N[C@H](Cc3ccc(CN4[C@H](C)CCC[C@@H]4C)cc3)C(=O)N(C)C(C)C)c3ccc4c(c3)OCO4)ccc2c1
inactive: [4]
active: [1] 10.7 µM | [2] 7.94 µM | [3] 5.48 µM | [7] 0.548 µM | [8] 18.8 µM | [9] 5.22 µM | [6] 17.8 µM

CCCCCCCCCCCO
inactive: [1]

NCc1cccc(C2CCN(C(=O)c3ccc(C#Cc4ccccc4F)o3)CC2)c1
active: [1] 25 µM | [3] 9.09 µM | [7] 25 µM | [10] 8.69 µM | [4] 6.87 µM | [8] 25 µM | [11] 20.6 µM | [9] 4.51 µM | [12] 12.6 µM | [13] 25 µM | [6] 22.1 µM
inactive: [5]

O=C1c2ccccc2C(=O)N1CCc1noc(-c2ccc(CN3CCCCCC3)s2)n1
inactive: [7] | [16]
active: [14] 12.1 µM | [2] 2.4 µM | [3] 4.5 µM | [4] 8.12 µM | [8] 0.861 µM | [9] 1.08 µM | [15] 14.8 µM | [6] 7.44 µM

CN(C)C(=O)C1(N2CCCCC2)CCN(CC[C@@]2(c3ccc(Cl)c(Cl)c3)CN(C(=O)c3ccccc3)CCO2)CC1
active: [1] 15.1 µM | [2] 0.957 µM | [3] 8.87 µM | [7] 5.78 µM | [10] 23.6 µM | [4] 3.39 µM | [8] 35.6 µM | [11] 20.7 µM | [9] 12.1 µM | [12] 25.9 µM | [5] 23.6 µM | [15] 15.7 µM | [13] 12.2 µM | [6] 20.3 µM
